DAX1 inh-1 = DAX1 (NR0B1) inhibitors on StAR promoter, primary screen, cell-based, luminescence, SF-1 (NR5A1), full-length DAX-1 | HEK293T StAR-luciferase reporter, SF-1/DAX-1 repression relief | inhibition, % at 6.8 µM | actives 1.1% (n = 370,000) | AID 652010, 2013;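 active = inhibition above the mean over all tested compounds plus 3 SD, cut at about 3.6% in these data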;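 also: higher inhibition means more luminescence from relief of DAX-1 repression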
DAX1 inh-2 = DAX1 (NR0B1) inhibitors, primary screen, cell-based, HEK293, Gal4-DAX1, luciferase luminescence. Nuclear receptor subfamily 0 group B member 1 (Homo sapiens), P51843. HEK293 Gal4-DAX1 luciferase reporter. inhibition, % at 6.75 µM. actives 0.99% (n = 340,000). AID 504766, 2011;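 active = inhibition above the mean over all tested compounds plus 3 SD, cut at about 4.2% in these data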;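 also: inhibition shows as a rise in luminescence from relieved DAX1 repression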
Target sequence (P51843 207-470 limits assumed): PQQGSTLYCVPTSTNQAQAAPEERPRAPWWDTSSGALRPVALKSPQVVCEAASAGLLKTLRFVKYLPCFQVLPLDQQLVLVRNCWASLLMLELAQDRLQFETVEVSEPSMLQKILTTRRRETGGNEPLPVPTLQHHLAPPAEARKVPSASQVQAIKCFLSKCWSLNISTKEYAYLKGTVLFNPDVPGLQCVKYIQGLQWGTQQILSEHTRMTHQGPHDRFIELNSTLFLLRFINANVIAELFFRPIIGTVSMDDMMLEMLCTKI
SMARCA2 act = SMARCA2 (BRM) function activators, primary screen, cell-based, luminescence, high throughput | MG213 cells, MMTV-luciferase reporter, dexamethasone, overnight | activation, % at 9.1 µM | actives 1% (n = 370,000); in the data active = activation above about 7.8%
hgDAF-12 ag = H. glycines DAF-12 receptor agonists, primary screen, cell-based, luminescence, HEK293, GAL4 fusion, UAS-luciferase; Nuclear hormone receptor DAF-12 (Heterodera glycines), GAL4 fusion; HEK293 GAL4-hgDAF12 UAS-luciferase reporter, agonist luminescence; normalized to butyrate control; activation, % at 6.8 µM; actives 1.8% (n = 370,000); AID 687014, 2013;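 active = activation above a cutoff set at the mean of all screened compounds plus 3 SD, cut at about 10% in these data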
hcDAF-12 act = H. contortus DAF-12 nuclear receptor activators, primary screen, cell-based, luminescence, HEK293, lit1-tk-luc reporter; HEK293 hcDAF-12 lit1-tk-luc reporter; 0% DMSO, 100% Δ7-dafachronic acid; activation, % at 6.8 µM; actives 1.4% (n = 370,000);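 active = activation above the mean of all tested compounds plus 3 SD, cut at about 5.5% in these data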
ssDAF12 agonist = S. stercoralis DAF-12 nuclear receptor activators, primary screen, cell-based, luminescence, HEK293, GRIP1 co-expression, lit1-tk-luc. Nuclear hormone receptor DAF-12 (Strongyloides stercoralis). activation, % at 6.8 µM. HEK293 ssDAF-12/GRIP1 lit1-tk-luc reporter; % of 3 µM dafachronic acid response. actives 1% (n = 370,000);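 active = activation above the mean over all tested compounds plus 3 SD, cut at about 0.9% in these data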
SMARCA2 act conf = SMARCA2 (BRM) function activators, confirmation, cell-based, luminescence, triplicate; shares compounds with SMARCA2 act; MG213 cells, MMTV-luciferase with dexamethasone, overnight; MG213 cells expressing E1A, Rb sequestered; DMSO wells 0%, reference activator 100%; activation, % at 9.1 µM; actives 30% (n = 3,500); AID 652260, 2013;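 active = activation above its plate's cutoff, the mean activation of tested wells plus 3 SD, cut at about 7.9% in these data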
VP16 Luc act = GAL4-VP16 luciferase reporter activation, counter-screen for SMARCA2 (BRM) activator project, cell-based, pG5luc, luminescence, high throughput; shares compounds with SMARCA2 act; AID 686939, 2013; actives 41% (n = 3,500); HEK293 GAL4-VP16 pG5luc reporter; scaled: DMSO wells 0%, SAHA wells 100%; activation, % at 9.1 µM;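 active = activation above the solvent-only control well mean plus 3 SD, averaged across control plates, cut at about 5.2% in these data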
A number is an active result; n = inactive; x = not tested or not shown. In the library only some 4.8% were active in any assay of this set; here they are far more common.

SMILES	DAX1 inh-1	DAX1 inh-2	SMARCA2 act	hgDAF-12 ag	hcDAF-12 act	ssDAF12 agonist	SMARCA2 act conf	VP16 Luc act
COC(=O)CNC(=O)COC(=O)c1ccc(Cl)nc1	n	n	8.8	n	n	n	n	n
CC1(C)Oc2ccc(C(=O)NC3CCCC3)cc2NC1=O	n	x	n	n	n	n	x	x
Cc1cnc(C(=O)Nc2ccc(F)cc2)cn1	n	n	n	n	n	n	x	x
CCOc1ccc(Cl)cc1/C=C1/C(=O)ON=C1C	n	n	8.0	n	n	n	n	n
C#CCCCN([C@@H](CC(C)C)C(=O)OC)S(=O)(=O)c1ccc(F)cc1Br	n	x	n	n	n	n	x	x
COc1ccc(S(=O)(=O)NCC2CCCN(Cc3cccc(C(C)=O)c3)C2)cc1 (configuration not stated)	n	n	n	n	n	n	x	x
Cc1ccc(NC(=O)N2CCCCCC2)c(C)c1	n	n	9.6	n	n	n	n	n
CC1Cc2ccccc2N1C(=O)CSc1nc2cc3c(cc2cc1C#N)OCO3 (configuration not stated)	n	n	n	n	n	n	x	x
CCSc1nnc(NC(=O)/C=C/c2ccco2)s1	n	n	10	n	6.0	n	n	7.8
COC(=O)Cc1nnn2c1[C@H](C)[C@@H](OC)c1ccc(C(F)(F)F)cc1-2	n	x	11	n	n	n	n	n
COc1ccc(Nc2nc(-c3cc4cccc(OC)c4oc3=O)cs2)cc1	n	n	n	n	n	n	x	x
O=C(COC(=O)c1cccnc1SCC(=O)NCc1ccccc1)NCc1ccccc1	n	n	9.1	n	n	n	n	n
C#CCN1C(C(=O)OC)CN(CCCCCC)CCS1(=O)=O (configuration not stated)	n	x	n	n	n	n	x	x
CN(C(=O)c1cccc(NC(=O)Cc2ccc(NC(=O)C3CCN(C(=O)CCc4ccccc4)CC3)cc2)c1)C1CCCC1	n	x	n	n	n	n	x	x
Nc1ccc2ccc(N)cc2c1	n	x	12.7	n	n	n	n	n
O=C(CNC(=O)Cc1ccccc1)N=Nc1c(O)[nH]c2ccccc12	n	n	n	n	n	n	x	x
COc1ccc(C(=O)Cc2nnc(C)s2)cc1	n	4.8	9.1	n	n	n	n	12
O=C(Nc1ccccn1)C(=O)N1CCCCC1	n	n	8.2	n	n	n	n	n
N#Cc1cc(Oc2cccc3cccnc23)c(-n2nnc3ccccc32)cc1C#N	n	n	14	n	n	n	n	n
Cc1cc(C(=O)Nc2ccc(Cl)cc2)on1	n	n	n	n	n	n	x	x
Cc1cc(O)c(C=Nc2ccc(Cl)cn2)c(=O)o1	n	n	n	n	n	n	x	x
CN1CCN(C(=O)c2cccc(-c3cnc4cnc(-c5ccccc5Oc5ccccc5)cn34)c2)CC1	n	x	9.5	n	n	n	n	n
